# Assay results from the supplement of paper PMC6518042.
# Values without a mark were called inactive.
# Test system: Pectobacterium parmentieri SCC3193
# Experiment: DuctApe activity index (growth/respiration on compound as sole nutrient source, blank-subtracted) (activity index (0-3)); higher = stronger utilization of the compound, active = 3 or more
# Description: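 Biolog Phenotype Microarray plates PM1, PM2A (carbon), PM3 (nitrogen) and PM4 (phosphorus/sulfur) inoculated with P. parmentieri SCC3193 in M9-C minimal salts medium with Biolog dye A, and read in the OmniLog for 46 h. Each well was tested in triplicate and the experiment was run twice. DuctApe computed a blank-subtracted activity index (AV, 0-3) from the mean curves; growth is positive at AV >= 3 and negative at AV <= 2.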
# [1] = nutrient role (plate category): nitrogen
# [2] = nutrient role (plate category): phosphate & sulphur
# [3] = nutrient role (plate category): carbon
smiles,measurement,setting,value
O=C(O)CC[C@@H](C(=O)O)N1C(=O)c2ccccc2C1=O [N-Phthaloyl-L-Glutamic acid],DuctApe activity index,[1],0
N[C@@H](CCC(=O)N[C@@H](CS)C(=O)NCC(=O)O)C(=O)O [Glutathione],DuctApe activity index,[2],1
Nc1ccn([C@@H]2O[C@H](CO)[C@@H](O)[C@H]2OP(=O)(O)O)c(=O)n1 [Cytidine 2`-Monophosphate],DuctApe activity index,[2],3 (active)
N[C@@H](Cc1ccc(O)cc1)C(=O)O [L-Tyrosine],DuctApe activity index,[1],0
O=C(O)[C@@H](O)[C@H](O)C(=O)O [D-Tartaric acid],DuctApe activity index,[3],0
Nc1ccn([C@@H]2O[C@H](CO)[C@@H](O)[C@H]2O)c(=O)n1 [Cytidine],DuctApe activity index,[1],3 (active)
OC1OC[C@@H](O)[C@@H](O)[C@@H]1O (stereo partly drawn) [D-Arabinose],DuctApe activity index,[3],1
N[C@H](CCC(=O)O)C(=O)O [D-Glutamic acid],DuctApe activity index,[1],0
CCCCCCCCCC(=O)O [Capric acid],DuctApe activity index,[3],0
OC[C@H]1O[C@@H]2O[C@H]3[C@H](O)[C@@H](O)[C@@H](O[C@H]4[C@H](O)[C@@H](O)[C@@H](O[C@H]5[C@H](O)[C@@H](O)[C@@H](O[C@H]6[C@H](O)[C@@H](O)[C@@H](O[C@H]7[C@H](O)[C@@H](O)[C@@H](O[C@H]8[C@H](O)[C@@H](O)[C@@H](O[C@H]9[C@H](O)[C@@H](O)[C@@H](O[C@H]1[C@H](O)[C@H]2O)O[C@@H]9CO)O[C@@H]8CO)O[C@@H]7CO)O[C@@H]6CO)O[C@@H]5CO)O[C@@H]4CO)O[C@@H]3CO [g-Cyclodextrin],DuctApe activity index,[3],0
CC(C)[C@@H](N)C(=O)O [D-Valine],DuctApe activity index,[1],0
"O=C1O[C@H](CO)[C@@H](O)[C@H]1O [D-Ribono-1,4-Lactone]",DuctApe activity index,[3],0
NC(N)=S [Thiourea],DuctApe activity index,[2],0
OC[C@H]1O[C@@H](O[C@@H]2[C@@H](CO)OC(O)(CO)[C@H]2O)[C@H](O)[C@@H](O)[C@H]1O (mixture of isomers) [Lactulose],DuctApe activity index,[3],3 (active)
Nc1ncnc2c1ncn2[C@H]1C[C@H](O)[C@@H](CO)O1 [2`-Deoxyadenosine],DuctApe activity index,[3],1
O=C1O[C@@H]([C@H](O)CO)[C@H](O)[C@H]1O [D-Galactonic acid-g-Lactone],DuctApe activity index,[3],3 (active)
O=C(O)Cc1cccc(O)c1 [m-Hydroxyphenyl Acetic acid],DuctApe activity index,[3],0
NCCCCN=C(N)N [Agmatine],DuctApe activity index,[1],0
OC[C@H]1OC(O)[C@H](O)[C@@H](O)[C@H]1O (stereo partly drawn) [D-Galactose],DuctApe activity index,[3],3 (active)
N[C@@H](C(=O)O)[C@@H](O)[C@H](O)[C@H](O)CO [D-Glucosaminic acid],DuctApe activity index,[3],0
NCC(=O)N[C@@H](CCC(N)=O)C(=O)O,DuctApe activity index,[1],1
C[C@H](N)C(=O)N[C@@H](Cc1cnc[nH]1)C(=O)O,DuctApe activity index,[1],0
O=C(O)[C@]1(O)C[C@@H](O)[C@@H](O)[C@H](O)C1 [Quinic acid],DuctApe activity index,[3],0
Oc1nc(O)c2nc(O)[nH]c2n1 [Uric acid],DuctApe activity index,[1],0
CC(=O)N[C@H]1[C@H]([C@H](O)[C@H](O)CO)OC(O)(C(=O)O)C[C@@H]1O (stereo not given in full) [N-Acetyl-Neuraminic acid],DuctApe activity index,[3],0
N[C@@H](COP(=O)(O)O)C(=O)O [O-Phospho-L-Serine],DuctApe activity index,[2],2
N[C@@H](CS(=O)(=O)O)C(=O)O [L-Cysteic acid],DuctApe activity index,[2],1
O=C(O)CC(CC(=O)O)C(=O)O [Tricarballylic acid],DuctApe activity index,[3],0
O=C(O)C[C@H](O)C(=O)O [L-Malic acid],DuctApe activity index,[3],3 (active)
CC1OC(O)C(O)C(O)C1O [L-Fucose],DuctApe activity index,[3],0
OC[C@H]1O[C@@](CO)(O[C@H]2O[C@H](CO)[C@@H](O)[C@H](O)[C@H]2O)[C@@H](O)[C@@H]1O [Sucrose],DuctApe activity index,[3],3 (active)
"C[N+](C)(C)CC(O)CC(=O)[O-] (racemic) [D,L-Carnitine]",DuctApe activity index,[3],0
OC[C@H]1O[C@H](O[C@H]2[C@H](O)[C@@H](O)[C@H](O)O[C@@H]2CO)[C@H](O)[C@@H](O)[C@@H]1O [Maltose],DuctApe activity index,[3],1
O=C(O)[C@H](O)[C@@H](O)[C@H](O)[C@H](O)CO [D-Gluconic acid],DuctApe activity index,[3],3 (active)
OC[C@H](O)C(O)[C@@H](O)CO [L-Arabitol],DuctApe activity index,[3],0
